We go through 17 molecules from PubChem BioAssay (EPA / NIEHS).

Where a structure was tested more than once in an assay, its records may differ in their call. Active and inactive are the calls of the source. Rule for the calls: active = hit-call score of the fitted dose curve at least 0.9, where 1 is the maximum; inactive = score below 0.9.

The nature of experiment [1]: ATG_ISRE_CIS: Attagene CIS-FACTORIAL HepG2 Assay for human Interferon Regulatory Factor 1 (IRF1) binding to an Interferon-Stimulated Response Element (ISRE) (AID 2282948). To be noted: HepG2 ISRE cis-reporter (Attagene), mRNA transcription readout; actives raise or lower the signal. The method, boiled down:
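Signal reflects induction or loss of ISRE-linked reporter mRNA in transiently transfected HepG2 cells after a 24 h treatment, detected by fluorescent RT-PCR fragments on capillary electrophoresis and normalised to DMSO.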

Experiment [2] can be described thus: ATG_M_32_CIS: Attagene CIS-FACTORIAL HepG2 Assay for M32 Transcription Factor (Internal Marker) (AID 2282949).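 Note: background control marker of the multiplexed CIS panel rather than a real target.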 The note with it: HepG2 Attagene cis-factorial M32 reporter, mRNA; actives raise or lower the signal. The method, boiled down:
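Using DMSO as baseline, bidirectional curve fits were applied to reporter mRNA signals. These came from transiently transfected HepG2 cells exposed for 24 h, with RNA analysed by RT-PCR, FAM primer extension, HpaI digestion and CE.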

The target in experiment [3] is Hepatocyte nuclear factor 6 (Homo sapiens) (UniProt Q9UBC0). Briefly: ATG_HNF6_CIS: Attagene CIS-FACTORIAL HepG2 Assay for human Hepatocyte Nuclear Factor 6 (HNF6) (AID 2282952). To be noted: HepG2 Attagene cis-factorial HNF6 reporter transcription; actives raise or lower the signal. Summed up:
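Twenty-four-hour chemical treatment of reporter-transfected HepG2 cells precedes RNA isolation, DNase-treated reverse transcription and PCR of reporter sequences. Labelled fragments are sized by capillary electrophoresis and fitted bidirectionally versus DMSO.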

The target in experiment [4] is Heat shock factor protein 1 (Homo sapiens) (UniProt Q00613). Nature of the experiment: ATG_HSE_CIS: Attagene CIS-FACTORIAL HepG2 Assay for human Heat Shock Transcription Factor 1 (HSE) (AID 2282953). The note with it: HepG2 HSE cis-reporter, Attagene RNA transcription; actives raise or lower the signal. The method, boiled down:
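Cells were transfected with cis-element-driven reporter constructs, dosed for 24 h, then total RNA was reverse-transcribed and reporter cDNA amplified, FAM-labelled and digested with HpaI. Fragments were resolved by capillary electrophoresis; gain or loss was fitted against DMSO.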

Experiment [5] in a line: ATG_MRE_CIS: Attagene CIS-FACTORIAL HepG2 Assay for human Metal Responsive Element (MRE) (AID 2282954). To be noted: HepG2 MRE cis-reporter transcription, Attagene multiplex; actives raise or lower the signal. The method, boiled down:
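Readout: capillary electrophoresis of 6-FAM-labelled, HpaI-digested RT-PCR reporter products. System: HepG2 cells carrying transient multiplexed cis reporters, dosed 24 h. Analysis: bidirectional fit, DMSO baseline.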

Experiment [6] in a line: ATG_PBREM_CIS: Attagene CIS-FACTORIAL HepG2 Assay for human Phenobarbital-responsive Enhancer Module (PBREM) (AID 2282955). The note with it: HepG2 PBREM cis-reporter, Attagene multiplexed transcription; actives raise or lower the signal. The method, boiled down: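 Transfected liver-derived HepG2 cells exposed 24 h; PBREM reporter transcript quantified via RT-PCR and capillary electrophoresis, with activity in either direction referenced to DMSO.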

The target of experiment [7] is Paired box protein Pax-6 (Homo sapiens) (UniProt P26367). Nature of the experiment: ATG_Pax6_CIS: Attagene CIS-FACTORIAL HepG2 Assay for human Paired Box 6 (PAX6) (AID 2282956). To be noted: HepG2 CIS-FACTORIAL PAX6 reporter transcription, RNA readout; actives raise or lower the signal. Summed up: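 Values derive from bidirectional curve fitting of reporter mRNA signal relative to DMSO. HepG2 cells bearing transfected cis-regulated MRTUs were exposed for 24 h; transcripts were read by RT-PCR and capillary electrophoresis.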
Chain of Paired box protein Pax-6 (Homo sapiens) (P26367 whole entry, looked up): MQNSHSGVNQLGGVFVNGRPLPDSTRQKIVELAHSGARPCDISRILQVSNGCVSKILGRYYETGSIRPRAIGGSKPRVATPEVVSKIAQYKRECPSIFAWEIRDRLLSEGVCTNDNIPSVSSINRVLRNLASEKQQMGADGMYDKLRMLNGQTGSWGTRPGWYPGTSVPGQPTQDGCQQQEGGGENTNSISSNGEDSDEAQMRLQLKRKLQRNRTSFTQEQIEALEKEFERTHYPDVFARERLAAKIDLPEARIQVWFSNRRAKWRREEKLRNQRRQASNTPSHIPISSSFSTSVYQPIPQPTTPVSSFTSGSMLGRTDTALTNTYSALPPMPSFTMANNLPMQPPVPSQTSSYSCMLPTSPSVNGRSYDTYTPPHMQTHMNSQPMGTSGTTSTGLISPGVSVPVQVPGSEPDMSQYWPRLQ

The nature of experiment [8]: ATG_PXRE_CIS: Attagene CIS-FACTORIAL HepG2 Assay for human Pregnane X Receptor Element (PXRE) (AID 2282957). The note with it: HepG2 Attagene CIS-FACTORIAL PXRE reporter, mRNA; actives raise or lower the signal. The method, boiled down:
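Bidirectional activity, baselined to DMSO, derived from reporter mRNA fluorescence (RT-PCR plus capillary electrophoresis) in HepG2 cells bearing cis-promoter reporter units, 24 h exposure.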

Experiment [9] has as its target Hypoxia-inducible factor 1-alpha (Homo sapiens) (UniProt Q16665). Briefly: ATG_HIF1a_CIS: Attagene CIS-FACTORIAL HepG2 Assay for human Hypoxia Inducible Factor 1 (HIF1A) (AID 2282951). The note with it: HepG2 Attagene cis-factorial HIF1a reporter transcription; actives raise or lower the signal. Summed up: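 Dosed 24 h, transfected HepG2 cells yielded total RNA whose reporter transcripts were RT-PCR-amplified and sized by capillary electrophoresis using fluorescent labelling; DMSO defined baseline, with gain and loss of signal both fitted.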

Chain of Heat shock factor protein 1 (Homo sapiens) (Q00613 whole entry, looked up, the tested form may be a part): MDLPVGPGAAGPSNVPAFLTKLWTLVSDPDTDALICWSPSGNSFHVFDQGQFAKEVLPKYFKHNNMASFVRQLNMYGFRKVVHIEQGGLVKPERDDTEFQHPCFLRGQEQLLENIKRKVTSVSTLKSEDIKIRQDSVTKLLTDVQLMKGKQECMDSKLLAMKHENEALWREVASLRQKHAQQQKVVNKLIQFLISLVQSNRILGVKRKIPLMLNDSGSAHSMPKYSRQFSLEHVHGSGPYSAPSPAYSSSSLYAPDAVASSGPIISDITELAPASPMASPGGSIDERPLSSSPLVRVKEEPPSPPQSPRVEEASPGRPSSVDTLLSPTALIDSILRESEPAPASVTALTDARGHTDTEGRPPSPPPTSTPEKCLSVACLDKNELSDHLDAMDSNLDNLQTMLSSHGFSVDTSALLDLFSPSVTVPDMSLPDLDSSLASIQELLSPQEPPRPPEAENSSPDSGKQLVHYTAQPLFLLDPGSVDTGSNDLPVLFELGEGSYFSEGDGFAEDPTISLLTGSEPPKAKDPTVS
Chain of Hepatocyte nuclear factor 6 (Homo sapiens) (Q9UBC0 whole entry, looked up, the tested form may be a part): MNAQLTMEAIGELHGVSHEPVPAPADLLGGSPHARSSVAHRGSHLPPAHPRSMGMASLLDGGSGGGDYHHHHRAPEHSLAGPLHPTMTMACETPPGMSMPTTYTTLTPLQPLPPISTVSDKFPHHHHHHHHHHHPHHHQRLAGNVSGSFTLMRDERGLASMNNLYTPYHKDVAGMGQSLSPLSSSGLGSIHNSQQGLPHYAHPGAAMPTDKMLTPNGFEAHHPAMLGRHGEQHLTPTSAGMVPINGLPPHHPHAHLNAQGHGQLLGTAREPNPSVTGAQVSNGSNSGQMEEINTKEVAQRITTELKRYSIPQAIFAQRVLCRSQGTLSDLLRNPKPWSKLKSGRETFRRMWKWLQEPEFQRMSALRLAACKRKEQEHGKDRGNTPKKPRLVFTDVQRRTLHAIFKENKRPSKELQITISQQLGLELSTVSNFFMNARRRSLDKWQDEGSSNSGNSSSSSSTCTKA
Chain of Hypoxia-inducible factor 1-alpha (Homo sapiens) (Q16665 whole entry, looked up): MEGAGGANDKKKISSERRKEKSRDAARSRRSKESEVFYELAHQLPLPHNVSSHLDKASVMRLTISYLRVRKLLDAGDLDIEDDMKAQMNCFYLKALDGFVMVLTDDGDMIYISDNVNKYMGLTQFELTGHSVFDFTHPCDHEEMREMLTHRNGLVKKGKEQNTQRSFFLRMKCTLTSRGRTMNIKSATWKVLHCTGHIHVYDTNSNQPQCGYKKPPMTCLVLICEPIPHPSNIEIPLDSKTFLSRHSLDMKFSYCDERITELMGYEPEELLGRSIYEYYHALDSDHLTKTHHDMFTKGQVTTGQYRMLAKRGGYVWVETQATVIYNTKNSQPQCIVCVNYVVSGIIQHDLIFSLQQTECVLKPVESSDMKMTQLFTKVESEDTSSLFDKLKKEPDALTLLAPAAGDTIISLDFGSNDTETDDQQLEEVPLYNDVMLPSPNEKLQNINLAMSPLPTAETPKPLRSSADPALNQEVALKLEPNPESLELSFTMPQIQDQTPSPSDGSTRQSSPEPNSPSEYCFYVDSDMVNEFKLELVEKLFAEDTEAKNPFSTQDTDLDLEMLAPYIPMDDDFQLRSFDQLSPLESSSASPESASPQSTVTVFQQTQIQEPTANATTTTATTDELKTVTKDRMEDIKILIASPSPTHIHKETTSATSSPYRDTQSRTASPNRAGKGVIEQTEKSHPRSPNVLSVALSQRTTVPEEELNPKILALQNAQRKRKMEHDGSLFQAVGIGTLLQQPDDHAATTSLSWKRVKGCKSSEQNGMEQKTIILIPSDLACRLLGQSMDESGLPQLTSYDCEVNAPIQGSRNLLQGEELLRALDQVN

On to `Nc1nc(Cl)nc2c1ncn2[C@H]1C[C@H](O)[C@@H](CO)O1`, for which the molecule was classed as inactive in [1], in experiment [2], in experiment [3], in experiment [4], in experiment [5] and in experiment [6]. The outcome in [7] and in [8] was inactive.
One may read the AC50 as the midpoint of the concentration-response curve, whichever way the signal moves. In the case of `CCC(C)N(C)C(=O)c1cc2ccccc2c(-c2ccccc2Cl)n1` (centres undefined), the AC50 in experiment [1] was 89 µM (active); in experiment [4], 101 µM (active); in experiment [5], 97.4 µM (active); in experiment [7], 63 µM (active); in experiment [8] it was 0.135 µM (active). The result in [2] and in experiment [3] was inactive.
On to `CC(C)(O)c1ccc(CNC(=O)c2cccnc2Oc2ccc(F)cc2)cc1`, for which the molecule was called inactive in experiment [1], in experiment [2], in experiment [9], in [3], in experiment [4] and in experiment [5]. Moreover, the result in experiment [6] and in experiment [7] was inactive. The half-maximal activity concentration (AC50) in experiment [8] was 7.12 µM (active).
Regarding `Cn1cnc2c1c(=O)[nH]c(=O)n2C`, the outcome in experiment [1], in experiment [2], in [3], in [4], in [5] and in experiment [6] was inactive. Besides, the molecule was classed as inactive in experiment [7] and in [8].
As to `COC(=O)CCC(=O)OC`, the outcome in experiment [1], in experiment [2], in [9], in experiment [3], in [5] and in [6] was inactive. Moreover, the molecule was classed as inactive in experiment [7] and in experiment [8].
`NC1CCCCC1`: the call in experiment [1], in experiment [2], in experiment [9], in [3], in [4] and in experiment [5] was inactive. Further, the result in experiment [6], in [7] and in [8] was inactive.
Consider `O=C1c2c(O)cccc2Cc2cccc(O)c21`, for which the molecule was classed as inactive in [1], in experiment [2], in experiment [3], in experiment [4], in experiment [5] and in experiment [6]. For the same molecule, the molecule was classed as inactive in [7] and in [8]. The AC50 in [9] was 26.6 µM (active).
In the case of `CCCCCCCCCC[N+](C)(C)[O-]`, the molecule was classed as inactive in [1], in [2], in experiment [9], in experiment [3], in experiment [4] and in experiment [5]. For the same molecule, the call in experiment [7] was inactive. For the same molecule, in [8], the concentration at half-maximal activity (AC50) was 79 µM (active).
Take `COC(=O)[C@H]1[C@H]2C[C@@H]3c4[nH]c5cc(OC)ccc5c4CCN3C[C@H]2C[C@@H](OC(=O)c2cc(OC)c(OC)c(OC)c2)[C@@H]1OC`: the molecule was called inactive in experiment [1], in experiment [2], in experiment [3] and in experiment [4]. Moreover, the AC50 in [5] is 3.49 µM (active); in experiment [7] it was 8.41 µM (active).
On to `Oc1ccccc1O`, for which the call in [1], in experiment [2], in experiment [3], in experiment [4], in [5] and in [6] was inactive. For the same molecule, the call in experiment [7] and in [8] was inactive.
For the molecule `CC(N)=O`, the outcome in experiment [1], in experiment [2], in experiment [3], in experiment [4], in [5] and in experiment [7] was inactive. The result in experiment [8] was inactive. For the same molecule, the half-maximal activity concentration (AC50) in experiment [4] was 133 µM (active); in experiment [8], 28.9 µM (active).
Take `O=C1OC(c2ccc(O)cc2)(c2ccc(O)cc2)c2ccccc21`: the concentration at half-maximal activity (AC50) in [1] was 70.1 µM (active); in experiment [3], 133 µM (active); in [4], 146 µM (active); in [5], 45.1 µM (active); in [6], 4.42 µM (active); in experiment [7] it was 36.6 µM (active). Moreover, the call in experiment [2] and in experiment [8] was inactive.
For `COc1ccc(C(=O)Nc2nc3ccccc3c(NCc3ccccc3)c2C#N)cc1`, the molecule was called inactive in experiment [1], in [2], in experiment [3], in experiment [4], in [5] and in [6]. In addition, the molecule was called inactive in experiment [7]. Moreover, the AC50 in [9] was 26.5 µM (active); in [8] it was 0.641 µM (active).
Turning to `CCCCC(CC)COC(=O)CCCCCCCC(=O)OCC(CC)CCCC` (centres undefined), the result in [1], in [2], in experiment [3], in [4], in experiment [5] and in experiment [6] was inactive. In addition, the molecule was called inactive in experiment [7] and in experiment [8]. The half-maximal activity concentration (AC50) in experiment [9] was 61.9 µM (active).
Turning to `O=C1NC(=O)C(c2ccccc2)(c2ccccc2)N1`, the call in experiment [1], in experiment [2], in experiment [3], in experiment [4], in [5] and in experiment [6] was inactive. Besides, the outcome in [7] and in [8] was inactive.
Regarding `CC(C)c1cccc(C(C)C)c1NC(=O)NS(=O)(=O)c1cc(C(C)(C)O)co1`, the molecule was called inactive in [1], in experiment [2], in experiment [9], in experiment [3], in experiment [4] and in experiment [5]. Moreover, the molecule was classed as inactive in experiment [7]. Moreover, the concentration at half-maximal activity (AC50) in experiment [8] was 16.7 µM (active).
For the molecule `N[C@@H](Cc1c[nH]c2ccccc12)C(=O)O`, the result in [1], in experiment [2], in [3], in experiment [4], in [5] and in [7] was inactive. For the same molecule, the molecule was classed as inactive in [8]. Besides, in experiment [9], the AC50 was 27.3 µM (active).
